Rows were chosen to be rich in hits. Some 8% of all compounds tested hit in one or more screens of this group.
MARV entry inh – Marburg virus entry inhibition. Potency, µM (highest dose often 49.2 µM), for the others: at the highest dose activity change, negative = inhibition, most hits filed as inhibitors. Marburg virus pseudotype entry/binding inhibition, cell-based. 6.5% of 18,000 active. AID 720532
Lassa entry – Lassa virus entry inhibition. Lassa virus pseudotyped entry inhibition, cell-based qHTS. Potency, µM (highest dose often 49.2 µM), without a hit: at the highest dose activity change, negative = inhibition, hits mostly inhibitors. 4.1% of 18,000 active. AID 720533
* hit, by the source's call; ! = repeats disagree; [ ] = another dose, or the depositor's remark. The call rests on the fitted dose curve; tested in HEK293 cells. On the % scale 0 is the no-effect control and ±100 the full control effect; potency means the concentration at half of the fitted maximal effect.

For COc1ccc(C=CC2=CC3(C)CC2(C)C(c2ccc(OC)cc2)CC3=O)cc1 (configuration not stated) the results were MARV entry inh -12.8%[8.59 µM] and Lassa entry 8.9%[8.59 µM].
`COC(=O)C(C(C)=O)[C@@H](NC(=O)OC(C)(C)C)c1ccccc1` (some centres not stated) gave MARV entry inh -7.0%[8.59 µM] and Lassa entry -19.7%[8.59 µM].
For COc1cc2nc(N3CCN(C(=O)C4COc5ccccc5O4)CC3)nc(N)c2cc1OC (configuration not stated) the results were MARV entry inh inconclusive and Lassa entry -3.0%[17.8 µM].
`O=C1[C@H]2[C@@H]3[C@@H](O)[C@H](O)CC(=NOCc4ccccc4)[C@H]3CC[C@H]2C(=O)N1C1CCCCC1` gave MARV entry inh -25.4%[8.59 µM] and Lassa entry 1.1%[8.59 µM].
For COc1ccc2c(c[n+](C)c3c4cc5c(cc4ccc23)OCO5)c1OC the results were MARV entry inh 4.47µM* and Lassa entry 10µM*.
`C#CCCCON=C1C[C@@H](O)[C@H](O)[C@H]2[C@@H]3C(=O)N(c4cccc(Oc5ccccc5)c4)C(=O)[C@@H]3CC[C@@H]12` gave MARV entry inh 31.0%[8.59 µM] and Lassa entry 8.4%[8.59 µM].
`CC(CCC(=O)OC[C@H]1O[C@H](C#Cc2ccccc2)C=C[C@H]1Oc1ccc(C)cc1)=NO[C@H](C)c1cn([C@H](CO)Cc2ccccc2)nn1` gave MARV entry inh 2.3%[8.59 µM].
Screening COc1cc(/C=C/C(=O)O)cc(OC)c1OC returned MARV entry inh 2.0% and Lassa entry 2.8%.
`CC1(C)CN(CCc2ccccc2)C(=O)[C@@H]1CC(=O)Nc1ccc(Br)cc1` gave MARV entry inh -5.3% and Lassa entry -5.4%.
`C=CC[C@@]1(c2ccc(OC)cc2)Oc2ccccc2C2=NCCN=C21` gave MARV entry inh inconclusive and Lassa entry 15.1%[8.59 µM].
Screening C=CC[C@](C)(O)c1ccccc1 returned MARV entry inh -14.9% and Lassa entry 0.75µM*!.
For COc1ccccc1CNc1ncncc1-c1ccccc1CN(C)C the results were MARV entry inh inconclusive and Lassa entry -22.3%.
For C[C@]12[C@H](O)CC3C(CC[C@@H]4C[C@@H](O)CC[C@]34C)[C@@]1(O)CC[C@@H]2C1=CC(=O)OC1 (some centres not stated) the results were MARV entry inh inconclusive and Lassa entry 1.12µM*.
Screening CC(C)(Cc1c[nH]c2ccccc12)NCC(O)COc1ccccc1C#N (configuration not stated) returned MARV entry inh 7.94µM* and Lassa entry inconclusive.
CN1C(=O)c2ccccc2C1=O was read as MARV entry inh 19.5%[107 µM] and Lassa entry -1.2%[107 µM].
`CC(C)[C@H]1COc2cc(Br)ccc2S(=O)(=O)N1C(=O)c1ccc(F)cc1F` gave MARV entry inh 25.7% and Lassa entry -4.9%.
For COC(=O)[C@@]1(C=C2c3ccc(OC)cc3[C@@H](OC)[C@@H]2C)[C@@H]2C=CC[C@@H]21 the results were MARV entry inh -11.0%[8.59 µM] and Lassa entry -25.6%[8.59 µM].
For Cc1c(-c2ccc(Cl)cc2)noc1C1CCN(CCc2ccccc2)CC1 the results were MARV entry inh inconclusive and Lassa entry 0.0%.
For CCN(CC)CCCCCCCCOC(=O)c1cc(OC)c(OC)c(OC)c1 the results were MARV entry inh 12.6µM* and Lassa entry 25.1µM*.
`COC1=C[C@@H](C(=O)N[C@H]2CCCC[C@H]2NC(C)=O)[C@]2(C)Cc3ccccc3[C@H]2CC1=O` gave MARV entry inh inconclusive and Lassa entry 5.7%[8.59 µM].
O=C(c1ccc([N+](=O)[O-])cc1)N1[C@H](COCc2ccccc2)C=CS1(=O)=O was read as MARV entry inh -19.7% and Lassa entry -19.6%.
Cc1ccc(S(=O)(=O)/C=C/C#N)cc1 was read as MARV entry inh 2.82µM* and Lassa entry 7.08µM*.
`COc1ccc([C@H]2C[C@H](n3cc(C4CC4)nn3)[C@@H](O)CN2C(=O)c2cccs2)cc1` gave MARV entry inh 1.2% and Lassa entry -6.8%.
O[C@@H]1CN(Cc2cccs2)[C@@H](c2ccccc2)C[C@@H]1n1cc(-c2ccc(F)cc2)nn1 was read as MARV entry inh inconclusive and Lassa entry -23.2%.
`CCCCC/C=C\C/C=C\C/C=C\C/C=C\CCCCCC(=O)NCCc1ccc(O)c(O)c1` gave MARV entry inh 23.0% and Lassa entry -0.9%.
`C=CC(=O)Nc1cc2c(Nc3ccc(F)c(Cl)c3)ncnc2cc1OCCCN1CCOCC1` gave MARV entry inh 7.08µM* and Lassa entry inconclusive.
`NC(N)=NCCNS(=O)(=O)c1cccc2cnccc12` gave MARV entry inh 4.7% and Lassa entry 15.0%.
For CCC(=O)c1ccc(O)cc1 the results were MARV entry inh 16.8% and Lassa entry -3.6%.
`CC1=C(C(=O)Nc2ccc3[nH]ncc3c2)C(c2ccc(Cl)c(Cl)c2)CC(=O)N1` (configuration not stated) gave MARV entry inh -18.5% and Lassa entry 16.6%.
`COc1cc(CC(=O)OCC2=C[C@H]3[C@@H]4C(C)(C)[C@]4(OC(C)=O)[C@H](OC(=O)Cc4ccccc4)[C@@H](C)[C@]3(O)[C@@H]3C=C(C)C(=O)[C@@]3(O)C2)ccc1O` gave MARV entry inh inconclusive and Lassa entry 12.6µM*.
For O=C1[C@@H]2CSCCS(=O)(=O)N2C(=O)N1c1ccccc1 the results were MARV entry inh 27.0% and Lassa entry -2.6%.
CC[C@@H](C)[C@H](NS(=O)(=O)c1cccc2ccccc12)C(=O)N[C@H](C=O)Cc1c[nH]c2ccccc12 was read as MARV entry inh 3.55µM* and Lassa entry inconclusive.
For Nc1ccc(O)c([N+](=O)[O-])c1 the results were MARV entry inh -15.9%[107 µM] and Lassa entry -14.9%[107 µM].
`CCCCCCCCCC(=O)O[C@H]1CC[C@H]2[C@@H]3CCC4=CC(=O)CC[C@]4(C)[C@H]3CC[C@]12C` gave MARV entry inh 18.6% and Lassa entry -9.2%.
C=C1C(=O)O[C@@H]2[C@H]3O[C@]3(C)CCC=C(C)CC[C@@H]12 was read as MARV entry inh 15.8µM* and Lassa entry 22.4µM*.
CCC[CH2][Sn][CH2]C=C[C@@H]1C[C@@H](CCOCc2ccc(OC)cc2)OP(=O)(O)O1 was read as MARV entry inh -3.5% and Lassa entry 32.3%.
Screening CC12C=C(C=CCCc3ccco3)C(C)(C1)C(CCc1ccco1)CC2=O (configuration not stated) returned MARV entry inh -5.8%[8.59 µM] and Lassa entry 9.1%[8.59 µM].
`Cc1c(O)cccc1C(=O)N[C@@H](CSc1ccccc1)[C@H](O)CN1C[C@H]2CCCC[C@H]2C[C@H]1C(=O)NC(C)(C)C` gave MARV entry inh 11.2µM* and Lassa entry 28.2µM*.
`Cc1ccc2c(c1)C1(CCN(CCc3nc(-c4ccccc4)oc3C)CC1)OC(=O)N2` gave MARV entry inh inconclusive and Lassa entry 12.6µM*.
